Source: PubChem BioAssay AID1159580 (chemical genetic matrix, 2015)
About 2,000 (36%) of roughly 5,500 compounds were called active. Inconclusive results (about 18%) are left out. No stated cut-off is given here; in the data, active means normalized growth mostly below about 0.91 (no sharp cut-off); inconclusive means no clear call, values can overlap the other calls; inactive means mostly above about 0.92. The list shows a part of the results.

Assay: chemical genetic growth profiling, strain panel (AID 1159580);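 further: tested at 20 µM; growth read once vehicle control cultures reached saturation at 30 °C; 1 = growth at the plate median or of vehicle wells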
Details: growth OD
[1] = S. cerevisiae deletion strains, locus YAL013W, strain DEP1, stronger effect = lower value
[2] = S. cerevisiae deletion strains, locus YHR030C, strain SLT2, stronger effect = lower value
[3] = S. cerevisiae deletion strains, locus YJL095W, strain BCK1, stronger effect = lower value
[4] = S. cerevisiae deletion strains, locus YMR307W, strain GAS1, stronger effect = lower value

Measured: normalized growth

NCCc1c[nH]c2ccc(O)cc12
inactive: [1] 1.02 | S. cerevisiae deletion strains, locus YAL040C, strain CLN3, stronger effect = lower value 0.969 | S. cerevisiae deletion strains, locus YCL061C, strain MRC1 (second series), stronger effect = lower value 1.01 | S. cerevisiae deletion strains, locus YDR363W, strain ESC2, stronger effect = lower value 1.01 | S. cerevisiae deletion strains, locus YER002W, strain NOP16, stronger effect = lower value 1.01 | [2] 1.02 | S. cerevisiae deletion strains, locus YHR079C, strain IRE1, stronger effect = lower value 1.02 | [3] 1.01 | S. cerevisiae deletion strains, locus YJR066W, strain TOR1, stronger effect = lower value 0.942 | S. cerevisiae deletion strains, locus YLR113W, strain HOG1, stronger effect = lower value 0.991 | [4] 1.03 | S. cerevisiae deletion strains, locus YNL175C, strain NOP13, stronger effect = lower value 1.01 | S. cerevisiae deletion strains, locus YNL183C, strain NPR1, stronger effect = lower value 0.949 | S. cerevisiae deletion strains, locus YNL197C, strain WHI3, stronger effect = lower value 1 | S. cerevisiae deletion strains, locus YNL224C, strain SQS1, stronger effect = lower value 1.01 | S. cerevisiae deletion strains, locus YOR083W, strain WHI5 (second series), stronger effect = lower value 1.04 | S. cerevisiae deletion strains, locus YOR231W, strain MKK1, stronger effect = lower value 1.02 | S. cerevisiae deletion strains, locus YPL256C, strain CLN2, stronger effect = lower value 1.01

NCCc1cccc(O)c1
inactive: [1] 1.01 | S. cerevisiae deletion strains, locus YBR021W, strain FUR4, stronger effect = lower value 0.972 | S. cerevisiae deletion strains, locus YBR229C, strain ROT2, stronger effect = lower value 0.983 | S. cerevisiae deletion strains, locus YCL029C, strain bik1, stronger effect = lower value 0.981 | S. cerevisiae deletion strains, locus YDL035C, strain GPR1, stronger effect = lower value 1.01 | S. cerevisiae deletion strains, locus YDL074C, strain BRE1, stronger effect = lower value 1.01 | S. cerevisiae deletion strains, locus YDL101C, strain DUN1, stronger effect = lower value 0.985 | S. cerevisiae deletion strains, locus YDL134C, strain PPH21, stronger effect = lower value 0.984 | S. cerevisiae deletion strains, locus YDL185W, strain tfp1, stronger effect = lower value 0.989 | S. cerevisiae deletion strains, locus YDL192W, strain arf1, stronger effect = lower value 0.979 | S. cerevisiae deletion strains, locus YDR101C, strain arx1, stronger effect = lower value 0.985 | S. cerevisiae deletion strains, locus YDR150W, strain NUM1, stronger effect = lower value 1 | S. cerevisiae deletion strains, locus YDR162C, strain NBP2, stronger effect = lower value 0.996 | S. cerevisiae deletion strains, locus YDR318W, strain mcm21, stronger effect = lower value 0.983 | S. cerevisiae deletion strains, locus YDR388W, stronger effect = lower value 0.981 | S. cerevisiae deletion strains, locus YDR502C, strain sam2, stronger effect = lower value 0.992 | S. cerevisiae deletion strains, locus YEL061C, strain CIN8, stronger effect = lower value 0.994 | S. cerevisiae deletion strains, locus YER110C, stronger effect = lower value 0.985 | S. cerevisiae deletion strains, locus YER155C, strain BEM2, stronger effect = lower value 0.951 | S. cerevisiae deletion strains, locus YER167W, strain BCK2, stronger effect = lower value 0.982 | S. cerevisiae deletion strains, locus YGL078C, strain dbp3, stronger effect = lower value 0.989 | S. cerevisiae deletion strains, locus YGL086W, strain mad1, stronger effect = lower value 0.976 | S. cerevisiae deletion strains, locus YGL248W, strain PDE1, stronger effect = lower value 0.982 | S. cerevisiae deletion strains, locus YGR078C, strain PAC10, stronger effect = lower value 1 | S. cerevisiae deletion strains, locus YGR135W, strain pre9, stronger effect = lower value 0.982 | S. cerevisiae deletion strains, locus YGR229C, strain SMI1, stronger effect = lower value 1.05 | S. cerevisiae deletion strains, locus YGR252W, strain gcn5, stronger effect = lower value 0.952 | [2] 0.994 | S. cerevisiae deletion strains, locus YHR079C, strain IRE1 (second series), stronger effect = lower value 0.986 | S. cerevisiae deletion strains, locus YHR094C, strain hxt1, stronger effect = lower value 0.992 | S. cerevisiae deletion strains, locus YHR129C, strain ARP1, stronger effect = lower value 0.987 | S. cerevisiae deletion strains, locus YHR200W, strain rpn10, stronger effect = lower value 0.974 | S. cerevisiae deletion strains, locus YIL066C, strain RNR3, stronger effect = lower value 0.996 | S. cerevisiae deletion strains, locus YIL073C, strain SPO22, stronger effect = lower value 0.946 | S. cerevisiae deletion strains, locus YIL125W, strain kgd1, stronger effect = lower value 0.984 | S. cerevisiae deletion strains, locus YIR030C, strain dcg1, stronger effect = lower value 0.991 | [3] 1 | S. cerevisiae deletion strains, locus YJL134W, strain LCB3, stronger effect = lower value 0.992 | S. cerevisiae deletion strains, locus YJL168C, strain set2, stronger effect = lower value 0.987 | S. cerevisiae deletion strains, locus YJL187C, strain SWE1 (second series), stronger effect = lower value 0.991 | S. cerevisiae deletion strains, locus YJR043C, strain POL32, stronger effect = lower value 0.979 | S. cerevisiae deletion strains, locus YJR075W, strain HOC1, stronger effect = lower value 0.998 | S. cerevisiae deletion strains, locus YKL009W, strain mrt4, stronger effect = lower value 0.965 | S. cerevisiae deletion strains, locus YKL068W, stronger effect = lower value 0.992 | S. cerevisiae deletion strains, locus YKL085W, strain MDH1 (second series), stronger effect = lower value 0.987 | S. cerevisiae deletion strains, locus YKL085W, strain MDH1, stronger effect = lower value 0.987 | S. cerevisiae deletion strains, locus YKL190W, strain CNB1, stronger effect = lower value 0.997 | S. cerevisiae deletion strains, locus YKR001C, strain vps1, stronger effect = lower value 0.976 | S. cerevisiae deletion strains, locus YLR039C, strain RIC1, stronger effect = lower value 0.972 | S. cerevisiae deletion strains, locus YLR058C, strain SHM2, stronger effect = lower value 0.992 | S. cerevisiae deletion strains, locus YLR102C, strain apc9, stronger effect = lower value 0.99 | S. cerevisiae deletion strains, locus YLR262C, strain YPT6, stronger effect = lower value 0.997 | S. cerevisiae deletion strains, locus YLR268W, strain sec22, stronger effect = lower value 0.989 | S. cerevisiae deletion strains, locus YLR330W, strain CHS5, stronger effect = lower value 0.99 | S. cerevisiae deletion strains, locus YLR342W, strain FKS1 (second series), stronger effect = lower value 0.963 | S. cerevisiae deletion strains, locus YLR371W, strain rom2, stronger effect = lower value 0.991 | S. cerevisiae deletion strains, locus YLR418C, strain cdc73, stronger effect = lower value 0.985 | S. cerevisiae deletion strains, locus YML016C, strain PPZ1, stronger effect = lower value 0.985 | S. cerevisiae deletion strains, locus YML032C, strain rad52, stronger effect = lower value 0.978 | S. cerevisiae deletion strains, locus YML124C, strain tub3, stronger effect = lower value 0.989 | S. cerevisiae deletion strains, locus YMR078C, strain ctf18, stronger effect = lower value 0.983 | S. cerevisiae deletion strains, locus YMR223W, strain ubp8, stronger effect = lower value 0.979 | S. cerevisiae deletion strains, locus YMR263W, strain SAP30, stronger effect = lower value 1 | [4] 0.991 | S. cerevisiae deletion strains, locus YNL067W, strain RPL9B, stronger effect = lower value 1.01 | S. cerevisiae deletion strains, locus YNL128W, strain TEP1, stronger effect = lower value 1.03 | S. cerevisiae deletion strains, locus YNL153C, strain GIM3, stronger effect = lower value 0.996 | S. cerevisiae deletion strains, locus YNL233W, strain BNI4, stronger effect = lower value 0.989 | S. cerevisiae deletion strains, locus YNL250W, strain rad50, stronger effect = lower value 0.984 | S. cerevisiae deletion strains, locus YNL271C, strain bni1, stronger effect = lower value 0.991 | S. cerevisiae deletion strains, locus YNL298W, strain CLA4, stronger effect = lower value 0.98 | S. cerevisiae deletion strains, locus YNL307C, strain MCK1, stronger effect = lower value 0.981 | S. cerevisiae deletion strains, locus YNL322C, strain KRE1, stronger effect = lower value 0.998 | S. cerevisiae deletion strains, locus YNR052C, strain pop2, stronger effect = lower value 0.987 | S. cerevisiae deletion strains, locus YOL006C, strain TOP1, stronger effect = lower value 0.986 | S. cerevisiae deletion strains, locus YOL012C, strain htz1 0.834 | S. cerevisiae deletion strains, locus YOL147C, strain pex11, stronger effect = lower value 0.986 | S. cerevisiae deletion strains, locus YOR061W, strain CKA2, stronger effect = lower value 0.991 | S. cerevisiae deletion strains, locus YOR069W, strain VPS5, stronger effect = lower value 0.988 | S. cerevisiae deletion strains, locus YOR136W, strain idh2, stronger effect = lower value 0.975 | S. cerevisiae deletion strains, locus YOR144C, strain elg1, stronger effect = lower value 0.986 | S. cerevisiae deletion strains, locus YOR184W, strain ser1, stronger effect = lower value 0.965 | S. cerevisiae deletion strains, locus YOR316C, strain cot1, stronger effect = lower value 0.989 | S. cerevisiae deletion strains, locus YPL055C, strain LGE1, stronger effect = lower value 1.04 | S. cerevisiae deletion strains, locus YPL241C, strain CIN2, stronger effect = lower value 1 | S. cerevisiae deletion strains, locus YPR119W, strain clb2, stronger effect = lower value 0.992 | S. cerevisiae deletion strains, locus YPR141C, strain kar3, stronger effect = lower value 0.988 | S. cerevisiae deletion strains, locus YPR163C, strain tif3, stronger effect = lower value 0.984 | S. cerevisiae deletion strains, locus YPR167C, strain met16, stronger effect = lower value 0.981 | S. cerevisiae deletion strains, strain wtn01, stronger effect = lower value 0.987 | S. cerevisiae strains, strain wild type, stronger effect = lower value 1.02
